PubChem BioAssay AID1159580 (chemical genetic matrix, 2015)
Several values for one entry are separate records, joined by “and”; a condition that tells them apart may be missing. Identical values can stand only once. In all, about 5,500 compounds went through this assay and about 2,000 (36%) were called active. Inconclusive results (about 18%) are left out. Rule as the data show it: active = normalized growth mostly below about 0.91 (no sharp cut-off); inconclusive = no clear call, values can overlap the other calls; inactive = mostly above about 0.92. Some of the results follow.

Test: chemical genetic growth profiling, strain panel (AID 1159580);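 also: tested at 20 µM; growth read once vehicle control cultures reached saturation at 30 °C; 1 = growth at the plate median or of vehicle wells; lower values mean less growth of the strain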
Conditions: S. cerevisiae deletion strains, growth OD

Measured: normalized growth

CN(C)CCOC(=O)COc1ccc(Cl)cc1
inactive: locus YAL013W, strain DEP1, stronger effect = lower value 1.02 | locus YAL021C, strain ccr4, stronger effect = lower value 0.955 | locus YAL026C, strain drs2, stronger effect = lower value 0.968 | locus YAL030W, strain snc1, stronger effect = lower value 0.973 | locus YAL040C, strain CLN3, stronger effect = lower value 1.06 | locus YBL061C, strain skt5, stronger effect = lower value 0.966 | locus YBR009C, strain hhf1, stronger effect = lower value 0.984 | locus YBR021W, strain FUR4, stronger effect = lower value 0.95 | locus YBR023C, strain chs3, stronger effect = lower value 0.965 | locus YBR171W, strain sec66, stronger effect = lower value 0.969 | locus YBR229C, strain ROT2, stronger effect = lower value 1.01 | locus YBR231C, strain swc5, stronger effect = lower value 0.96 | locus YBR279W, strain paf1, stronger effect = lower value 0.987 | locus YCL011C, strain gbp2, stronger effect = lower value 0.957 | locus YCL016C, strain dcc1, stronger effect = lower value 0.969 | locus YCL029C, strain bik1, stronger effect = lower value 1.04 | locus YCL061C, strain MRC1, stronger effect = lower value 0.969 | locus YCL069W, strain vba3, stronger effect = lower value 0.974 | locus YCR088W, strain abp1, stronger effect = lower value 0.956 | locus YDL005C, strain med2, stronger effect = lower value 0.972 | locus YDL035C, strain GPR1, stronger effect = lower value 1.05 | locus YDL040C, strain nat1, stronger effect = lower value 0.973 | locus YDL074C, strain BRE1, stronger effect = lower value 1.05 | locus YDL101C, strain DUN1, stronger effect = lower value 1.02 | locus YDL134C, strain PPH21, stronger effect = lower value 1.01 | locus YDL185W, strain tfp1, stronger effect = lower value 1.03 | locus YDL192W, strain arf1, stronger effect = lower value 1.04 | locus YDR001C, strain nth1, stronger effect = lower value 0.965 | locus YDR069C, strain doa4, stronger effect = lower value 0.953 | locus YDR101C, strain arx1, stronger effect = lower value 1.03 | locus YDR150W, strain NUM1, stronger effect = lower value 1.03 | locus YDR159W, strain sac3, stronger effect = lower value 0.944 | locus YDR162C, strain NBP2, stronger effect = lower value 1.03 | locus YDR195W, strain ref2 1.02 | locus YDR297W, strain sur2, stronger effect = lower value 0.963 | locus YDR318W, strain mcm21, stronger effect = lower value 1.06 | locus YDR334W, strain swr1, stronger effect = lower value 0.933 | locus YDR335W, strain msn5, stronger effect = lower value 0.969 | locus YDR388W, stronger effect = lower value 1.03 | locus YDR392W, strain spt3, stronger effect = lower value 0.974 | locus YEL003W, strain gim4, stronger effect = lower value 0.957 | locus YEL037C, strain rad23, stronger effect = lower value 0.969 | locus YEL061C, strain CIN8 (second series), stronger effect = lower value 0.972 | locus YEL061C, strain CIN8, stronger effect = lower value 1.02 | locus YER002W, strain NOP16, stronger effect = lower value 0.971 | locus YER015W, strain faa2, stronger effect = lower value 0.972 | locus YER016W, strain bim1, stronger effect = lower value 0.968 | locus YER110C, stronger effect = lower value 1.05 | locus YER111C, strain swi4, stronger effect = lower value 0.98 | locus YER155C, strain BEM2 (second series), stronger effect = lower value 0.962 | locus YER155C, strain BEM2, stronger effect = lower value 1.01 | locus YER167W, strain BCK2, stronger effect = lower value 1.01 | locus YFR010W, strain ubp6, stronger effect = lower value 0.965 | locus YGL078C, strain dbp3, stronger effect = lower value 1.04 | locus YGL086W, strain mad1, stronger effect = lower value 1.06 | locus YGL167C, strain pmr1, stronger effect = lower value 0.968 | locus YGL173C, strain kem1, stronger effect = lower value 0.975 | locus YGL227W, strain vid30, stronger effect = lower value 0.965 | locus YGL240W, strain doc1, stronger effect = lower value 0.967 | locus YGL248W, strain PDE1, stronger effect = lower value 1.01 | locus YGL253W, strain hxk2, stronger effect = lower value 0.968 | locus YGR078C, strain PAC10, stronger effect = lower value 1.05 | locus YGR135W, strain pre9, stronger effect = lower value 1.03 | locus YGR229C, strain SMI1, stronger effect = lower value 1.06 | locus YGR252W, strain gcn5, stronger effect = lower value 1.01 | locus YHR013C, strain ard1, stronger effect = lower value 0.983 | locus YHR027C, strain rpn1, stronger effect = lower value 0.96 | locus YHR030C, strain SLT2, stronger effect = lower value 1.02 and 1.08 | locus YHR079C, strain IRE1 (second series), stronger effect = lower value 1.03 | locus YHR079C, strain IRE1, stronger effect = lower value 1.11 | locus YHR094C, strain hxt1, stronger effect = lower value 1.02 | locus YHR129C, strain ARP1, stronger effect = lower value 1.02 | locus YHR142W, strain chs7, stronger effect = lower value 0.962 | locus YHR200W, strain rpn10, stronger effect = lower value 1.06 | locus YIL066C, strain RNR3, stronger effect = lower value 1.04 | locus YIL073C, strain SPO22, stronger effect = lower value 1.08 | locus YIL125W, strain kgd1, stronger effect = lower value 1.01 | locus YIR030C, strain dcg1, stronger effect = lower value 1.03 | locus YJL092W, strain hpr5, stronger effect = lower value 0.943 | locus YJL095W, strain BCK1 (second series), stronger effect = lower value 0.965 | locus YJL095W, strain BCK1, stronger effect = lower value 1.05 and 1.09 | locus YJL115W, strain asf1, stronger effect = lower value 0.947 | locus YJL129C, strain trk1, stronger effect = lower value 1 | locus YJL134W, strain LCB3, stronger effect = lower value 1.01 | locus YJL154C, strain vps35, stronger effect = lower value 0.971 | locus YJL164C, strain tpk1, stronger effect = lower value 0.97 | locus YJL166W, strain qcr8, stronger effect = lower value 0.981 | locus YJL168C, strain set2, stronger effect = lower value 1.02 | locus YJL187C, strain SWE1 (second series), stronger effect = lower value 1.04 | locus YJL187C, strain SWE1, stronger effect = lower value 0.981 | locus YJR043C, strain POL32, stronger effect = lower value 1.09 | locus YJR066W, strain TOR1, stronger effect = lower value 0.974 | locus YJR075W, strain HOC1, stronger effect = lower value 0.98
active: locus YDR137W, strain rgp1, stronger effect = lower value 1.21 [resistant] | locus YDR502C, strain sam2, stronger effect = lower value 1.09 [resistant]
